Compound activity as filed in PubChem BioAssay.
DT40 TDP1 CPT – growth inhibition of DT40 Tdp1-/-;hTDP1 cells with camptothecin (screen for TDP1 inhibitors); chicken DT40 Tdp1-/-;hTDP1 cells + 20 nM CPT, ATP luminescence, 48 h; Potency, µM (highest dose often 46.2 µM), for the others: at the top dose activity change, negative = growth inhibition, usual class: inhibitors; hit rate 12% among 420,000; AID 686979; note: potency is the fitted concentration of half-maximal effect; nearly all actives have a fitted effect of over 55% in size
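Chicken DT40 Tdp1-/- cells complemented with human TDP1, 400 cells/well, exposed to compounds plus 20 nM camptothecin for at least 48 h at 37 C; viability read as ATP content by CellTiter-Glo luminescence.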
RORgamma inh – inhibitors of mouse ROR gamma transcriptional activity. P51450. Drosophila S2 Gal4-RORgamma UAS-luciferase reporter, 20 h. Potency, µM (top dose mostly 53.6 µM), for inactives: at the highest dose activity change, negative = inhibition, usual class: inhibitors. hit rate 5.4% among 310,000; note: potency is the fitted concentration of half-maximal effect; nearly all actives have a fitted effect of over 60% in size
Target sequence (P51450 whole entry, looked up, the tested form may be a part): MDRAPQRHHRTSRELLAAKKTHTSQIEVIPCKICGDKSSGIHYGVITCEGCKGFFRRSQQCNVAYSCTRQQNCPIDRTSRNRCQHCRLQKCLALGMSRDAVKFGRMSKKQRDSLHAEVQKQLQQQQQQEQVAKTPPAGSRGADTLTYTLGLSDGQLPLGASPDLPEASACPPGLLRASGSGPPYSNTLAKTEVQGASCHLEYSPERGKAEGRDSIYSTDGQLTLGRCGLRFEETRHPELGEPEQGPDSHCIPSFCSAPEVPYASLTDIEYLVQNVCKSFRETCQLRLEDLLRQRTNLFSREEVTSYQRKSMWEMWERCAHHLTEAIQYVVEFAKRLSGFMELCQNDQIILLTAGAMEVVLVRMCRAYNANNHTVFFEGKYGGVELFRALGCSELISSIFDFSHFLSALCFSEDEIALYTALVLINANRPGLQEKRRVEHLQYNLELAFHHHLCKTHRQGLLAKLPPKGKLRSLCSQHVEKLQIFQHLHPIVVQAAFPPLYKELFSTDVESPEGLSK
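ROR gamma transcriptional activity was tracked as Gal4-UAS luciferase output in stably transfected Drosophila Schneider cells, with compound added 1 hr before 700 uM copper sulfate induction and a 20 hr ambient-temperature incubation.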
VP16 counter – counter-screen for ROR gamma inhibitors: Gal4-VP16 reporter | Drosophila S2 Gal4-VP16 UAS-luciferase, luminescence, 20 h | Potency, µM (titrated, usually from 53.6 µM), without a hit: top-dose activity, negative = inhibition, usual class: inhibitors | hit rate 3.5% among 310,000;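 note: Gal4-VP16 expression switched on by copper sulfate through the metallothionein promoter; potency is the fitted concentration of half-maximal effect; nearly all actives have a fitted effect of over 50% in size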
LDHA inh – blocks human lactate dehydrogenase A; hit rate 0.15% among 480,000; AID 1347041; activity change, % (values are at about 110 or 230 µM); P00338; purified LDHA, NADH/diaphorase-resazurin fluorescence; active compounds read low; in the data active = activity change below about -30%; inconclusive = mostly about -25% to -30%;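 note: plate controls were DMSO wells for no effect and wells without enzyme for full effect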
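LDH5 2 nM; NADH 0.06 mM, pyruvate 0.2 mM; 200 mM Tris pH 7.4, EDTA, Tween-20; 5 min RT. Detection: diaphorase 0.133 mg/mL + resazurin 37 µM, fluorescence ex540/em590 at 0 and 20 min; normalized to enzyme-free and DMSO wells.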
TDP1 cell noCPT – qHTS for Inhibitors of human tyrosyl-DNA phosphodiesterase 1 (TDP1): qHTS in cells in absence of CPT; DT40 Tdp1-/- hTDP1 cells, no CPT, ATP luminescence, 48 h; Potency, µM (titrated, usually from 46.2 µM), without a hit: top-dose activity change, negative = growth inhibition, hits mostly inhibitors; hit rate 15% among 420,000; AID 686978, 2013; note: potency is the fitted concentration of half-maximal effect; nearly all actives have a fitted effect of over 55% in size
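No-CPT arm: Tdp1-/-;hTDP1 DT40 cells (400/well) plus compounds, incubated ≥48 hr at 37 °C. Readout CellTiter-Glo luminescence.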
IL1B secr inh – inflammasome signaling inhibition, IL-1 beta readout; THP-1 LPS/ATP IL-1B secretion, AlphaLISA, 16 h; active compounds read low; activity change, % at 57.5 µM; hit rate 4.7% among 360,000; AID 743279; in the data active = activity change below about -50%; inconclusive = mostly about -30% to -49%
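THP-1 cells pretreated 1 hr with compounds (up to 57.5 uM final), then stimulated with LPS (250 ng/mL final) plus ATP (1.25 mM final); secreted IL-1B measured by AlphaLISA after 16 hr, decreased signal indicating inhibition.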
Numbers without * were called inactive; ? = inconclusive; nt = no result given. Rows were chosen to be rich in hits. Some 18% of all compounds tested hit in one or more screens of this group. Unless noted, calls come from the whole dose curve; as a rule, active = well fitted curve in the direction sought with a large enough effect; inconclusive = small, poorly fitted or top-dose-only effect, or another doubt; inactive = no such curve, though single readings can be large; an effect the other way counts as inactive or inconclusive. Unless noted, % is set by controls: 0 for no effect and ±100 for the full control effect.

SMILES	DT40 TDP1 CPT	RORgamma inh	VP16 counter	LDHA inh	TDP1 cell noCPT	IL1B secr inh
O=C(Nc1ccc(Nc2ccccc2)cc1)c1cccc(F)c1	?	?	14.3%	0.1	18.4µM*	-14.7
CCc1nc2ccc(C(=O)Nc3cccc(OC)c3)cn2c1N(CC)Cc1cccc(Br)c1	18.4µM*	nt	nt	1.6	?	-56.6*
COc1ccc(NS(=O)(=O)c2cc(-c3cnc(C)o3)ccc2OC)cc1	nt	nt	nt	-1.8	nt	nt
COC(=O)C1(C(=O)/C=C/c2ccc(Cl)cc2)CCCCC1	nt	nt	nt	-5.3	nt	nt
C/C(=N\Nc1nc2ccccc2s1)c1cccs1	?	0.708µM*	3.55µM*	2.9	?	-83.3*
CCOC(=O)N1CCN(C(=O)CSc2ccc3nnc(-c4cccnc4)n3n2)CC1	?	0.9%	-8.2%	-6.3	18.4µM*	-27.8
CCOC(=O)CCc1c(C)nc2c(-c3ccccc3)c(C)[nH]n2c1=O	-27.2%	nt	nt	0.7	-26.3%	nt
Cc1c(C(=O)Nc2ccc(F)c(F)c2)oc2ccc(S(=O)(=O)N3CCCCC3)cc12	23.1µM*	-10.2%	3.9%	-0.1	?	?
Cn1cc(C(=O)NCCNC(=O)c2cccs2)c2ccccc21	nt	nt	nt	6.3	nt	nt
O=C(Nc1nc(-c2cccc3ccccc23)cs1)c1cccs1	nt	nt	nt	9.1	nt	nt
O=C(c1cc(-c2ccc3c(c2)OCO3)nc2ccccc12)N1CCN(Cc2ccc3c(c2)OCO3)CC1	nt	nt	nt	6.7	nt	nt
CCOC(=O)N1CCN(c2ccc(C(=O)O)cc2NS(=O)(=O)c2ccc(OC)c(Cl)c2)CC1	nt	nt	nt	-0.4	nt	nt
Cn1c(=O)cc(NCCc2ccccc2)[nH]c1=O	7.31µM*	-1.2%	0.8%	-4.4	10.3µM*	28.0
COc1ccc(N(Cc2cccs2)C(=O)c2ccc(C(C)(C)C)cc2)cc1	?	nt	nt	7.0	?	nt
O=S(=O)(NCCc1csc(-c2ccc(F)cc2)n1)c1ccc(F)cc1F	16.4µM*	nt	nt	1.3	20.6µM*	nt
CCCc1c(C(=O)N/N=C/c2ccc(C)o2)nnn1-c1nonc1N	?	nt	nt	-4.8	?	?
CSc1ccccc1C(=O)Nc1cccc2ccccc12	nt	nt	nt	3.0	nt	nt
Cc1cc(-c2ccc3c(c2)OCCCO3)nc2ccccc12	nt	nt	nt	-0.5	nt	nt
O=C(Cn1c(=O)n(C2=CCCCC2)c2ccccc21)NCc1nnc2n1CCCCC2	nt	nt	nt	0.3	nt	nt
COc1ccc(-c2cc(C(F)(F)F)n3nc(C(=O)Nc4sc5c(c4C(=O)OC(C)C)CCC(C)C5)cc3n2)cc1 (stereo not given)	13.4%	nt	nt	-4.7	1.5%	nt
CCCC(=O)NC1=C(Cl)C(=O)c2ccccc2C1=O	0.651µM*	nt	nt	43.2	0.651µM*	-100.9*
CC1=CC2=NC(=O)/C(=C\c3cc(C)n(-c4cccc(Cl)c4)c3C)C(=N)N2O1	?	-31.9%	-7.5%	-4.6	9.2µM*	0.9
CCc1nc2ccc(C(=O)Nc3cc(C)ccn3)cc2nc1CC	nt	nt	nt	-2.3	nt	nt
CN1CCN(NC(=O)c2ccccc2Br)CC1	nt	nt	nt	-3.2	nt	nt
Cc1cccc(OCc2nc(C#N)c(N3CCOCC3)o2)c1	nt	nt	nt	-1.5	nt	nt
CCOc1ccc(NC(C)=O)cc1	?	0.2%	-3.2%	-8.2	1.9%	10.4
O=C1CC(N2CCN(Cc3ccccc3)CC2)C(=O)N1 (stereo not given)	-2.4%	0.5%	3.3%	-11.4	4.1%	5.6
O=C(CC1(O)C(=O)N(CCc2ccccc2)c2ccccc21)c1ccccn1 (stereo not given)	2.59µM*	0.5%	0.1%	-1.3	5.17µM*	-9.6
CCCNC(=O)c1cc2c(c(-c3cccc(-c4ccc(F)cc4)c3)n1)[C@H](CCO)N(S(=O)C(C)(C)C)C2 (stereo not given in full)	?	nt	nt	4.9	23.1µM*	?
